The supplement of paper PMC6555819

System: THRa homodimer (NR concentration 90 nM)
Assay: PBM binding z-score (relative to random genomic background probes); higher = stronger binding; sequences stand for … in GC…GCGATTGACAGCGTAGAATGAAGG
How it was run: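 The probes on custom Agilent 4×180K protein-binding microarrays were double-stranded, with 34-nt variable regions bearing direct-repeat seeds, single-nucleotide variants, half-site ablations and random human genomic background sequences. Incubation lasted 1 h with ligand-free nuclear receptor dimers in PBS pH 7.4, 2% milk, 0.02% Triton X-100, 1 mM DTT, 0.2 mg/mL BSA and 0.4 mg/ml salmon testes DNA. Antibodies against each partner (one per run) detected bound dimers, and fluorescence scans were regression-normalized. Binding z-scores take the random background probes as reference.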

Sequence	PBM binding z-score
CGAACTAGGGCATCCAGGACAGTGAATACATTGA	0.745
TCGAATAGGTTAGTCGGGGCATTCAGCCAACATA	0.0462
TCTGGGAGGACACGAAAGGTCAGAGCTCGACATC	1.59
CCGAGTAGGTTATGGGGCATACAGGCAACGGTGA	-0.0646
CAGCCTAGGTCAGGGCCAGTTTAGGAGGAACGTT	0.659
TAGCCTAGGTCAAGGGCCAGTATACCACGCGAAC	0.832
ACTAGTTGGTCAGCTGAGGTCATACACAATTCGG	4.75
CGTCCAAGGTCAAGGTCAGTCAAAGAGACTCGAA	3.61
AGTCAAAGTTCGTCTAGGTAACGTAAGATATGCT	0.129
CGTTAAAGTTCAACTAAGGTAACGTAAAGCACGC	1.68
ACTTACGGGTCAACGAGGGTATAGCACGCGTATA	-0.0304
ATCTCTAAGTAAAGATAGTTCAGTGAATGCAAAT	-0.328
GATACAGGGTCAGCTAGAGGCTAGAGTATGGAAA	0.194
CCAGACAGGTGAGAAGGGAACTCAGCCTCGATTA	0.0826
CCTGCTAAGTCAATGGTCAGCTAAAGCAGCTCGC	-0.724
CTACCAAGGTGAACAAGGTCGCTGATTACTATTC	1.81
CCTGCTAGGTCATGATCAGCTAATCTACAGTATG	0.661
TCTAGCAGGACAGAGGGTCACTCAAGAGGTACGG	-0.03
ACTAGCAGGCCAAGTTTGGTTCACTCAAACAAAG	-0.294
ATCTCTAGCTAACAAGTTCAGTGAAAGAGAGGAC	0.651

Sequence	PBM binding z-score
TCTATCAGGCCAGAGGGTCACTCAAGAGGTACGG	0.348
GTACCAAGGTGCATAGGTCGTTGATGAGTAGGCG	-0.427
GCTATTACTTGAAAGGGCAACCGAATGATTCTCG	-0.383
TGTCAAAGTTCAGAGGTAACGTAAGTATCCACAC	0.262
TGGAGTAGGTTAGGGGCATTCAGAATGGCGTCGA	1.06
CCTTACGGGTCACTCCAGTTTATAGCATCGGAGT	0.161
CCGTCTGGGGCAGAAAGGTTACCATACCATCCGG	-0.335
CCTAGTTGGTCAGGAGGGCACACACCGGATATGA	0.029
TCTATTCGTTGATTAGGGCAACCGAAACAGCGGA	0.073
GCTGCTAGGTCCGGTTGGTCAGCTAACGGGTACG	-0.944
GGAACGAGGGCAAAGTGGATAGCATCTGTCGACG	-0.332
GCTAGCAGGCCATTTGGGTCTCTCAATGACGGGC	-0.703
ATCGAAAGTTCGAAGGTGAGTATACCCACCCGAA	-0.388
AGAATGAGGTTATTAAAATCAGGGAATTGCGGTC	0.676
ATCTCTAGGTAACAAGTTCAGTGGAAGAGAGGAC	1.13
GGAACGAGGGCAAAGTTGAAAGCATCTGTCGACG	-0.341
TCTTTTAGATCAAAGGTTAAGAAAGCCGAAGCCT	-0.158
AGAGCGAGGGCACGCTGAGTTGATAGCAGAGTAG	-0.183
ACTCGGAGGACAAAGGTCTGAGCTACGCCAGTGA	-0.424
